Furin inhibitor: human furin inhibitors, primary screen, biochemical, fluorescence intensity; purified furin, fluorogenic substrate cleavage; P09958; inhibition, % at 20 µM or 30 µM; hit rate 0.061% among 220,000; AID 463115, 2010; in the data active = inhibition above about 25%
Pf gametocyte: late stage P. falciparum gametocyte viability inhibitors, primary screen, ATP luminescence, HTS | P. falciparum stage V gametocytes, 24 h | inhibition, % at 10.9 µM | hit rate 0.065% among 150,000 | AID 743093, 2013;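 active = inhibition above the mean plus 3 SD of compounds within the control limits, set per campaign, cut at about 38% in these data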;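 note: 0% = DMSO wells and 100% = medium only without gametocytes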
HSV augment: enhancers of HSV replication in host cells, fold increase, host cell viability | hit rate 0.005% among 220,000 | maximum fold increase | HSV replication augmentation in cells; in the data active = maximum fold increase above about 1.5; tested in PC3 cells
EP2 modulator: EP2 receptor modulators, cAMP readout, primary screen, cell-based, HTRF cAMP, PGE2 stimulation | EP2-expressing cells, cAMP HTRF FRET, PGE2 co-stimulation | induction, % at 25 µM | hit rate 0.83% among 260,000 | AID 940, 2007;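 active = compounds whose cAMP rise, as percent of the full-agonist control response, exceeds 60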;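 note: rat C6 glioma line stably carrying human EP2 under a CMV promoter; the protocol text gives 20 µM as final concentration; 100% = response of wells given 1 µM PGE2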
Target sequence (P43116 whole entry, looked up): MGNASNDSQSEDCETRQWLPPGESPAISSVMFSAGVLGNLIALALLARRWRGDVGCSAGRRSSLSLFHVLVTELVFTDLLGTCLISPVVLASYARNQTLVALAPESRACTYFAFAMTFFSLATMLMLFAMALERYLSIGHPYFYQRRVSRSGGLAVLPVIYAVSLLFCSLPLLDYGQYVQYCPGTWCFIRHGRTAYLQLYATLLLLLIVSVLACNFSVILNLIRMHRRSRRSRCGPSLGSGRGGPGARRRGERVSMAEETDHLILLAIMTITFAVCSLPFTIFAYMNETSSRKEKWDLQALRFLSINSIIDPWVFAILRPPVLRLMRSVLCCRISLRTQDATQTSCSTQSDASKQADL
PGE2 EP2 inh: human EP2 receptor antagonists, primary screen, TR-FRET cAMP, C6 glioma cells. C6 glioma cells expressing human EP2; cells stimulated with saturating PGE2. inhibition, % at 25 µM. hit rate 0.52% among 260,000;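 active = percent inhibition above 40 after rounding to a whole number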;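 note: rat C6 glioma host cells with rolipram phosphodiesterase inhibitor present; the protocol text gives 20 µM as final concentration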
* hit, by the source's call; i = inactive; . = no result given; ! = a repeat was not active. Only some compounds are listed: those with a hit (about 1.4% of all), similar ones and a draw of the others.

SMILES	Furin inhibitor	Pf gametocyte	HSV augment	EP2 modulator	PGE2 EP2 inh
C=CCCCN(Cc1ccccc1)S(=O)(=O)c1ccccc1Br	-15	-17	i	61*	6
CCOc1cc(C2CC(=O)Nc3cc(C)c(C)cc32)ccc1O (centres undefined)	-13	0	i	64*	6
CCS(=O)(=O)c1cc([N+](=O)[O-])c(Br)s1	.	.	.	-119	74*
CCS(=O)(=O)N1Cc2ccccc2CC1C(=O)NCC12CC3CC(CC(C3)C1)C2 (centres undefined)	-3	-36	i	8	2
CCCCNC(=O)c1cccc2c(=O)c(C)c(-c3ccccc3)oc12	-18	-11	i	-2	7
Cn1c(=O)c2nc(NCc3ccccc3)cnc2n(C)c1=O	-26	6	.	65*	.
CN1CC(c2ccccn2)C2(SC(=S)N(Cc3ccccc3)C2=O)C12C(=O)Nc1ccccc12 (centres undefined)	-12	6	i	25	7
c1cc(-c2sc(-c3ccncc3)c(-c3ccncc3)c2-c2ccncc2)ccn1	-61	18	i	-12	41*!
CS[C@@]12C(=O)C[C@@]3(C)[C@@H](CC[C@@]3(O)C(=O)CO)[C@H]1CCC1=CC(=O)CC[C@]12C	.	.	.	7	51*
O=C(CN1C(=O)c2ccccc2C1=O)Nc1ccccc1C(=O)NC1CCCCCC1	-13	.	i	35	8
Cc1cc(Cl)ccc1OCCCC(=O)N1CCOCC1	29*	13	i	5	9
CC1=NC(=O)C(N=O)N1c1ccccc1 (centres undefined)	.	.	.	-89	51*
COC(=O)Nc1ccc2c(c1)ncn2C1CCCCC1	-18	-27	i	-4	3
Cc1cccc2cc(C(c3nnnn3Cc3ccc(F)cc3)N3CCCCCC3)c(=O)[nH]c12 (centres undefined)	.	.	.	67*	22
COc1ccccc1NC(=S)N(Cc1cccs1)C1CCCC1	-13	4	i	51	2
O=c1oc2ccccc2c(O)c1/C=N/c1nc(-c2ccc(O)c(O)c2)cs1	.	.	.	36	41*
NC(=O)NCC1CC1	-21	.	i	10	14
S=C1SCN(C2CCCCCCCCCCC2)CN1C1CCCCCCCCCCC1	.	.	.	12	41*
CCc1cc2cc3c(cc2nc1SCC(=O)Nc1ccc(OC)c(OC)c1)OCO3	.	.	.	74*	10
CCCc1nc(SCC(=O)Nc2nc3c(s2)CCCC3)c2ccccc2n1	-1	.	i	59	.
Cc1ccc2nc3n(c(=O)c2c1)-c1ccccc1C(=O)NC3Cc1ccccc1 (centres undefined)	.	4	.	.	.
CCCCCNC(=O)c1ccccc1SC	-16	.	i	5	6
Cc1nc2ccccn2c1C(=O)CSc1ccccc1Cl	-15	.	i	31	21
COc1ccc(N=c2oc3c(OC)cccc3cc2C(=O)NCc2ccco2)cc1OC	-11	.	i	15	16
CC(C)CCNC(=O)C(c1ccco1)N(Cc1ccccc1)C(=O)c1snc(C(N)=O)c1N (centres undefined)	-10	.	i	-3	12
SMILES	Furin inhibitor	Pf gametocyte	HSV augment	EP2 modulator	PGE2 EP2 inh
COc1cc2sc3ccc(-c4ccc5[nH]ccc5c4)cc3c(=O)c2cc1OC	.	.	i	.	12
O=C(CNC(=O)/C(=C\c1ccc(F)cc1)NC(=O)c1ccccc1)OCc1ccccc1	-8	.	i	21	15
Cc1ccc(N(Cc2ccc([N+](=O)[O-])cc2)C(=O)c2ccco2)cc1C	-9	.	i	63*	5
Oc1ccc(Cl)cc1/C=C/c1ccc2cccc(O)c2n1	10	-23	i	-56	6
CCS(=O)(=O)N1Cc2ccccc2CC1C(=O)NC(C)C12CC3CC(CC(C3)C1)C2 (centres undefined)	-19	.	i	63*	11
O=c1nc2n(c3ncccc13)CCC2	-5	21	i	4	11
Oc1ccc2ccccc2c1/C=C/c1ccc2c(Br)cc(Br)c(O)c2n1	.	.	.	4	42*
CC1=NOC(=O)/C1=C\c1ccc(-c2cccc(Cl)c2)o1	3	.	i	-35	109*
Cc1ccc(/C=C/C(=O)Nc2nnc(SCc3ccc(C#N)cc3)s2)o1	-27	.	i	21	2
Cc1nc(/C(N)=N/OC(=O)c2ccccc2Cl)c(C(F)(F)F)o1	-17	7	i	-11	7
Cc1ccccc1Nc1c(-c2cccnc2)nc2ccccn12	-6	-17	i	3	4
CN1CCCC[C@@H]1CCN1c2ccccc2Sc2ccc(S(C)=O)cc21 (some centres undefined)	.	.	.	13	44*
COc1ccc(CCN2CCCC(CN(C)Cc3cc(Cl)c(O)c(OC)c3)C2)cc1 (centres undefined)	.	10	.	.	.
CCOc1ccccc1NC(=O)CSc1nc(-c2ccccc2)nc2ccccc12	.	.	.	61*	6
N=C1/C(=C\c2ccc(-c3cccc(C(=O)O)c3)o2)C(=O)N=C2SC=C(c3ccccc3)N12	-3	6	i	-50	59*
CCC(Sc1ncccc1C(=O)O)C(=O)N1CCOCC1 (centres undefined)	-30	.	i	33	8
O=C(NC1CCCC1)C(c1ccccc1Cl)N(Cc1ccco1)C(=O)Cc1cccs1 (centres undefined)	.	.	.	64*	15
O=C1c2ccccc2C(=O)N1SC1CCCCC1	4	.	i	-36	87*
Cn1c(=O)c([N+](=O)[O-])c(Cl)c2ccccc21	-3	-2	i	-33	95*
COc1ccccc1NC(=O)c1ccccc1Oc1ccccc1	.	-20	.	.	.
Cc1cc2cc3c(cc2nc1SCC(=O)c1ccccc1F)OCCO3	.	.	.	72*	19
CCOc1ccccc1N1CCN(C(=O)c2ccc3[nH]c4c(c3c2)CCCC4)CC1	-16	44*	i	-9	1
COc1cc(-c2nc3cnccn3c2NCCc2ccc(OC)c(OC)c2)ccc1O	.	.	.	-16	12
COc1ccc(Cl)cc1C(=O)CSc1nnnn1C	-18	-6	i	-5	18
COc1cccc(/C=N/NC(=O)CCNc2n[nH]c(=O)[nH]c2=O)c1OC	7	.	i	-17	3
COc1cc(C=O)ccc1OCCOCCOc1ccc(Cl)cc1	-12	-13	i	-20	8
Cc1cccc(Nc2nc(N)c([N+](=O)[O-])c(NCc3ccccc3)n2)c1	-7	-3	i	76*	11
Cc1ccc(C)c2[nH]c(=O)c(C(c3nnnn3Cc3ccccc3)N3CCCCCC3)cc12 (centres undefined)	.	.	.	75*	15
O=C(C(Cc1ccccc1)N1C(=O)c2ccccc2C1=O)N1CCc2ccccc21 (centres undefined)	-12	.	i	64*	6

Compound activity deposited in PubChem BioAssay by several laboratories.
